Hits are enriched below; roughly 1.5% of the tested compounds scored in any of these assays.
E coli Lon inh = inhibitors of E. coli Lon protease. purified E. coli Lon protease, fluorescence polarization. actives 0.42% (n = 360,000). P0A9M0. inhibition, % at 7.94 µM. AID 602123; in the data active means inhibition above about 13%, passing the limit was not always enough;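 further: 0% = enzyme with probe and DMSO and 100% = no enzyme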
Bcl-xL primary = blocks human Bcl-xL binding to Bim BH3 peptide; GST-Bcl-xL / FITC-Bim BH3 peptide fluorescence polarization; actives 0.7% (n = 320,000); inhibition, % at 10.9 µM; Q07817;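 active means inhibition above the mean of all tested compounds plus 3 SD, cutoff set per campaign, cut at about 30% in these data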;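 further: 0% = DMSO wells and 100% = unlabeled Bim-BH3 peptide competitor; inhibitors lower millipolarization by displacing the labeled peptide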
MCL1 BIM primary = disrupts human MCL1 binding to BIM-BH3 peptide | GST-MCL1 / FITC-Bim-BH3 fluorescence polarization | inhibition, % at 10.9 µM | actives 0.68% (n = 320,000);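 active means inhibition above the mean inhibition of all tested compounds plus 3 SD, set per campaign, cut at about 40% in these data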;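 further: 0% = DMSO wells and 100% = unlabeled Bim-BH3 peptide control; higher means more loss of mP so more displacement of Bim peptide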
EBV gp42 block = inhibitors of Epstein-Barr virus glycoprotein 42; AID 1085; Fluorescence polarization binding assay, mP read-out; Q1HVG2; actives 0.42% (n = 220,000); inhibition, % (tested at 21.74 µM); in the data active means inhibition above about 50%
GLD-1 TGE inh = GLD-1-TGE RNA interaction inhibition (C. elegans). inhibition, % at 5.96 µM. Q17339. actives 0.44% (n = 320,000). purified GLD-1 + fluorescein TGE RNA, fluorescence polarization;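 active means percent inhibition above a per-plate cutoff, the plate mean of test compounds plus 3 SD, cut at about 30% in these data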;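 further: 0% = DMSO wells with GLD-1 and probe and 100% = wells lacking GLD-1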
MEX-5 binding = C. elegans MEX-5 TCR-2 RNA binding activity; actives 0.38% (n = 300,000); MEX-5/FITC-TCR2 RNA binding, fluorescence polarization; stronger effect = lower value; Q9XUB2; activity score (negative = inhibition of binding), % at 10 µM; AID 1832;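 active means inhibition past about -25% in most replicates, and total fluorescence under double the plate's negative control median, limit read from the data; inconclusive means replicates evenly split on the limit, or fluorescence at least double controls; inactive means too little inhibition in most replicates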;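 further: 0% = DMSO and -100% = 5 µM competing unlabeled TCR2 RNA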
Target sequence (Q9XUB2 whole entry, looked up): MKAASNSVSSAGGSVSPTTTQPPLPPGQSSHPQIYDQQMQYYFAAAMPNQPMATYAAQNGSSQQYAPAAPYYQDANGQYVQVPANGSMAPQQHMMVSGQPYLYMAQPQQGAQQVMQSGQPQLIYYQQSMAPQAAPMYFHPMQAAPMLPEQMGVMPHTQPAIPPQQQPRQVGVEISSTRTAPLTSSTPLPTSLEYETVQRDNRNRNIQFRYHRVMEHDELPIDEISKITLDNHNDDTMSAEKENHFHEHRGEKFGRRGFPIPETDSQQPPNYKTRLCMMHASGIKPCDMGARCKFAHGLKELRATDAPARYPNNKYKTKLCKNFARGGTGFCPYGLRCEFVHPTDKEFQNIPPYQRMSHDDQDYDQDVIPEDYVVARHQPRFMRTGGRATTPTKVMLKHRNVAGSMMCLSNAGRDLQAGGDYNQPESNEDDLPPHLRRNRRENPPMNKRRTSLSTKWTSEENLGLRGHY
E coli Lon conf = confirmation of E. coli Lon protease inhibitors; purified E. coli Lon, fluorescence polarization; actives 31% (n = 1,400); AID 602230; inhibition, % at 7.94 µM; shares compounds with E coli Lon inh; in the data active means inhibition above about 16%;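 further: 0% = enzyme with probe and DMSO and 100% = no enzyme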
* = called active by the depositor; u = inconclusive; x = no result shown; + = active, no number.

SMILES | E coli Lon inh | Bcl-xL primary | MCL1 BIM primary | EBV gp42 block | GLD-1 TGE inh | MEX-5 binding | E coli Lon conf
CCN(c1c(C)n(C)n(-c2ccccc2)c1=O)S(C)(=O)=O | 69* | 4 | 6 | -20 | 8 | 0 | -22
COc1ccc2nc(SCC(=O)N3CCCCC3)c(C#N)cc2c1 | -6 | 2 | 4 | -16 | 4 | -8 | x
Cc1nn2cc(-c3ccc(-c4ccccc4)cc3)nc2s1 | -2 | -2 | -3 | -2 | -1 | -1 | x
CCOc1ccc(N2C(=O)CC(N)C2=O)cc1 (stereo not drawn) | 18* | -1 | -13 | -7 | 2 | 0 | -1
Cc1ccc(CNc2ccc(N3CCN(C)CC3=O)cc2)cc1 | 1 | x | x | x | 4 | x | x
COc1cccc(C2=CC(c3cccs3)n3nnnc3N2)c1 (stereo not drawn) | 35* | 15 | 17 | 13 | 15 | x | 10
CC(C)c1ccc(CCNC(=O)CCNS(=O)(=O)c2ccc(Br)cc2)cc1 | -5 | 1 | -3 | x | 7 | x | x
CN1CCN(C(c2ccc(C(F)(F)F)cc2)c2cc(Cl)c3cccnc3c2O)CC1 (stereo not drawn) | x | 12 | 34 | x | -1 | -2 | x
N#C/C(=C(/O)c1cccs1)c1nc2ccccc2[nH]1 | 16* | 3 | 2 | 6 | 4 | -1 | -8
C=CCOC(=O)C1=C[C@H](c2coc3ccccc3c2=O)[C@@H](CCCO)[C@H](OCC)O1 | 26* | -8 | -14 | -6 | 6 | -1 | 1
O=C(NCCCN1CCOCC1)c1[nH]c(C(F)(F)F)nc1-c1ccccc1 | -7 | x | x | x | x | x | x
CC1CCCN(C(=O)CSc2nc3ncccc3[nH]2)C1 (stereo not drawn) | 17* | 5 | -2 | -8 | 2 | -1 | -1
COc1cccc(NC(=O)N(C)C[C@H]2Oc3ncc(Br)cc3C(=O)N([C@H](C)CO)C[C@H]2C)c1 | 13* | x | x | x | x | x | -11
COc1cccc(N2CCN(C3CC(=O)N(c4ccc(F)c(Cl)c4)C3=O)CC2)c1 (stereo not drawn) | 5 | 7 | 1 | 0 | -7 | -3 | x
O=C(COc1ccc(F)cc1Cl)NC1CCCCCC1 | 160* | -1 | 4 | x | 0 | x | -8
COC(=O)N/N=C/c1cc(N=Nc2ccccc2Cl)ccc1O | -1 | -2 | 2 | -3 | 1 | 0 | x
CCOC(=O)CN1C(=O)S/C(=C/c2ccc(OC)c([N+](=O)[O-])c2)C1=O | 3 | 3 | 3 | 8 | 7 | 1 | x
Cc1cc(C)c(C)c(S(=O)(=O)N2CCN(CC(=O)c3c(N)n(Cc4ccccc4)c(=O)n(C)c3=O)CC2)c1C | 5 | 4 | 1 | -18 | 3 | 2 | x
N#Cc1cnc(SCC(=O)N2CCCC2)nc1N | 14* | -2 | -6 | x | 4 | 0 | -11
COCCN(CC(=O)Nc1ccccc1C(F)(F)F)C(=O)/C=C/c1ccc2ccccc2n1 | -9 | 0 | 1 | x | 2 | x | x
CCCCC(=O)NC(=S)NNS(=O)(=O)c1ccccc1 | 20* | 12 | 14 | -12 | 0 | 1 | -97
CCCCn1c(N)c(N(CC)C(=O)c2c(C)noc2C)c(=O)[nH]c1=O | 1 | x | x | x | 0 | x | x
FC(F)(F)c1nc2nc(Cl)c(Cl)nc2n1CCCN1CCOCC1 | 31* | x | x | x | x | x | 9
CCOC(=O)N1CCN(Cc2nc3ccc([N+](=O)[O-])cc3c(=O)n2-c2ccccc2F)CC1 | 18* | 0 | 3 | x | 2 | 1 | 0
O=c1nc2c(O)cccn2c2c1c(=O)[nH]c1ccccc12 | 156* | x | x | 104* | x | -26* | 142*
SMILES | E coli Lon inh | Bcl-xL primary | MCL1 BIM primary | EBV gp42 block | GLD-1 TGE inh | MEX-5 binding | E coli Lon conf
Cc1ccc(-c2nnn(CC(=O)N(c3ccc(F)cc3)C(C(=O)NC3CCCC3)c3ccncc3)n2)o1 (stereo not drawn) | 18* | 0 | 1 | x | -3 | -1 | -13
CCN(CC)C(=S)Nc1ccc(Cl)c(Cl)c1 | 17* | 0 | 7 | -7 | -1 | -2 | 32*
CC(NCCC(Cc1ccccc1)c1ccco1)c1ccccc1 (stereo not drawn) | 18* | 8 | 6 | -13 | 5 | 0 | 12
Cc1[nH]c2ccc3c(ncn3CCC#N)c2c1C | 29* | 9 | 9 | -20 | -2 | -4 | -11
COC(=O)c1cccc(C(=O)N2CCCC(CCC(=O)N(C)CCc3ccccn3)C2)c1 (stereo not drawn) | -8 | 2 | 4 | x | -2 | -2 | x
N#Cc1ccc(CC(=O)c2ccccc2)[nH]c1=O | 25* | x | x | x | x | x | -98
C=CCN1C=C(C(C)=O)C(=O)CC1 | 11 | x | x | x | x | x | x
Clc1ccc2nc(-c3ccccc3)c(Cc3ccsc3)n2c1 | 18* | x | x | x | x | x | 12
Cc1ccc(-n2c(C)cc(C(=O)CN3CCOCC3)c2C)cc1 | 19* | 6 | 4 | -9 | 1 | 2 | 2
O=C(c1ccc(Br)o1)N1CCN(C23CC4CC(CC(C4)C2)C3)CC1 | 29* | 6 | -1 | x | -2 | 0 | -2
CCOc1ccc(-n2c(Cc3cc(=O)[nH]c(=O)[nH]3)nnc2SCC)cc1 | 6 | -2 | -8 | -8 | 13 | -10 | x
O=C(COC(=O)c1ccccc1NC(=O)c1ccco1)Nc1ncc(Cl)cc1Cl | -8 | 5 | -3 | -39 | 8 | -2 | x
O=C1Nc2ccc(F)cc2C12Nc1ccccc1-c1nnc(SCc3ccccc3F)nc1O2 (stereo not drawn) | 2 | -1 | 2 | 14 | 5 | -5 | x
O=C(CCC1CCCC1)N1CCN(S(=O)(=O)c2ccc(Br)cc2)CC1 | 19* | 2 | 6 | x | 5 | x | -2
Cc1cccc(N2C(=O)C(O)=C(C(=O)c3cccs3)C2c2ccc(F)cc2)n1 (stereo not drawn) | -3 | 7 | 3 | -20 | 0 | 0 | x
Cc1nn(-c2ccc([N+](=O)[O-])cc2)c2c1C(c1cccc(Br)c1)N1C(=N2)C(=O)Nc2ccccc21 (stereo not drawn) | -15 | 3 | 0 | 5 | 4 | -4 | x
CCCCN(C(=O)NC(=O)Nc1ccccc1OC)S(C)(=O)=O | 20* | 2 | 4 | -12 | -10 | 2 | 5
COc1ccc2c(C)cc3n[nH]c(=S)n3c2c1 | -41 | -9 | -26 | -11 | 3 | -3 | x
COc1ccc(C)cc1S(=O)(=O)N(CC(=O)NC1CCCC1)c1ccc(F)cc1 | 3 | 2 | 3 | x | 0 | -2 | x
